Values without a mark were called inactive. Records with an inconclusive call do not appear. Calls of active or inactive are those of the source. Unless noted, calls come from the whole dose curve; as a rule, active = well fitted curve in the direction sought with a large enough effect in the repeat runs; inconclusive = weak or mixed curves; inactive = no such curve, though single readings can be large; an effect the other way counts as inactive or inconclusive.

A short description of assay [1]: qHTS assay to identify small molecule antagonists of the sonic hedgehog signaling (Shh) pathway (AID 1259369; calls by dose curve; note: nearly all actives have a fitted effect of over 45% in size). In a few lines: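 Stable Gli1-Luc reporter NIH/3T3 clone; quantitative HTS in stimulated mode with conditioned medium. Luminescence measured after 24hr compound treatment at 37 C.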
In general terms: In qHTS, concentration-response curves come from the screen itself.

Assay [2] concerns the target Estrogen receptor beta (Homo sapiens) (UniProt Q92731). Description: qHTS assay to identify small molecule agonists of the estrogen receptor beta (ER-beta) signaling pathway (AID 1259377; active = well fitted activation curve with a large enough effect in the signal ratio in the repeat runs, not every such curve was filed as active; the % refers to the signal ratio). The method, boiled down: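 Measured by fluorescence intensity from a B/G FRET beta-lactamase substrate (2 h, room temperature) in ER-beta-UAS-bla HEK293T cells treated with DMSO-dissolved compounds for 16 hr at 37C and 5% CO2.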

Assay [3] has the same target. Description: qHTS assay to identify small molecule antagonists of the estrogen receptor beta (ER-beta) signaling pathway (AID 1259378; active = well fitted inhibition curve with a large enough effect in the signal ratio in the repeat runs, not every such curve was filed as active; the % refers to the signal ratio). In a few lines:
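Antagonist mode: compounds added to beta-lactamase reporter HEK293T ER-beta-UAS cells stimulated with E2 (1nM final), 16 hr at 37C. LiveBLAzer B/G FRET substrate, 2 hours room temperature, fluorescence read-out.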

Assay [4] can be described thus: qHTS assay to identify small molecule agonists of the androgen receptor (AR) signaling pathway in the presence of an antagonist - cell viability counter screen (AID 1259379). Note: nearly all actives have a fitted effect of over 25% in size. Note: potency is the fitted concentration of half-maximal effect. In a few lines:
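Nilutamide-containing (3.0uM final) MDA-kb2 cultures, 3,000 cells/well, were treated with compounds across 15 concentrations. After 16 hr at 37C with no CO2, cell viability was determined by CellTiter-Fluor fluorescence in the luciferase assay wells.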

A short description of assay [5]: qHTS assay to identify small molecule agonists of the estrogen receptor beta (ER-beta) signaling pathway - cell viability counter screen (AID 1259380). Note: nearly all actives have a fitted effect of over 30% in size. In a few lines: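 Steps: plate ER-beta-UAS-bla HEK293T cells, rest 6 hr; add compounds in DMSO; incubate 16 hr at 37C, 5% CO2; add FRET substrate 2 hr; add CellTiter-Glo, wait 30 min at room temperature; read luminescence.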

The nature of assay [6]: qHTS assay to identify small molecule agonists or antagonists of the thyroid stimulating hormone receptor (TSHR) signaling pathway - wild type cell line counter screen (AID 1259384; calls by dose curve). The method, boiled down: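 Counter screen in untransfected Hek293: compounds (15-point titration, triplicate) plus phosphodiesterase inhibitor Ro20-1724 added after 18 h plating; 30 min RT. Intracellular cAMP via competitive d2/cryptate immunoassay, 1 h incubation.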

Assay [7] concerns the target Thyrotropin receptor (Homo sapiens) (UniProt P16473). Description: qHTS assay to identify small molecule antagonists of the thyroid stimulating hormone receptor (TSHR) signaling pathway (AID 1259385; calls by dose curve; note: nearly all actives have a fitted effect of over 20% in size). In a few lines: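 Antagonist mode: compound-treated TSHR-expressing HEK293 cells were stimulated with 1.5 ng/mL TSH (final) in presence of Ro20-1724 for 30 min at RT. HTRF cAMP detection after 1 h; each compound tested at 15 concentrations, triplicate.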

The nature of assay [8]: qHTS assay to identify small molecule agonists of the estrogen receptor alpha (ER-alpha) signaling pathway in the presence of an antagonist - cell viability counter screen (AID 1259386).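 Note: cells exposed to compounds for 22 h at 37 °C before the viability read; nearly all actives have a fitted effect of over 30% in size.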 Note: potency is the fitted concentration of half-maximal effect. The method, boiled down: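 In this counter screen, compound effects on VM7Luc4E2 viability were tested in the presence of the antagonist ICI-182,780 at 10.0nM final. Compounds were dosed at 15 concentrations, exposure lasted 22hr, and the CellTiter-Fluor signal was read.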

Assay [9] concerns the target Progesterone receptor (Homo sapiens) (UniProt P06401). Nature of the assay: qHTS assay to identify small molecule agonists of the progesterone receptor (PR) signaling pathway (AID 1346784; calls by dose curve; note: nearly all actives have a fitted effect of over 30% in size). The method, boiled down:
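The screen uses PR-UAS-bla HEK 293T cells in charcoal-stripped serum (2%). Compounds are applied for 16 hr at 37C after a 6 hr pre-incubation, and reporter activity is detected with a FRET beta-lactamase substrate after 2 hr at room temperature.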

Assay [10] has the same target. Nature of the assay: qHTS assay to identify small molecule antagonists of the progesterone receptor (PR) signaling pathway (AID 1346795; active = well fitted inhibition curve with a large enough effect in the signal ratio in the repeat runs, not every such curve was filed as active; the % refers to the signal ratio). The method, boiled down:
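After 6 hr plating at 37C in 2% stripped-serum medium, PR-UAS-bla HEK293T cells got compounds, then 1 nM R5020. Sixteen hours later, LiveBLAzer substrate was applied for 2 hr at room temperature and fluorescence was recorded.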

Assay [11] in a line: qHTS assay to identify small molecule antagonists of the progesterone receptor (PR) signaling pathway - cell viability counter screen (AID 1346798). Note: series mostly up to about 92 µM; nearly all actives have a fitted effect of over 50% in size. The method, boiled down: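 Viability was determined by ATP-based luminescence (CellTiter-Glo) in PR-UAS-bla HEK293T cells cultured in 2% charcoal-stripped serum and incubated 16 hr with compounds under R5020 stimulation.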
The nature of assay [12]: qHTS assay to identify small molecule agonists of the progesterone receptor (PR) signaling pathway - cell viability counter screen (AID 1346799; calls by dose curve; note: nearly all actives have a fitted effect of over 45% in size). The method, boiled down: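 Viability was scored by ATP luminescence (CellTiter-Glo, 30 min, room temperature) in the same wells used for the reporter readout, after 16 hr compound exposure of PR-UAS-bla HEK293T cells.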
Assay [13] is described as follows: qHTS assay to identify small molecule antagonists of the TGF-beta/Smad signaling pathway - cell viability counter screen (AID 1346824). Note: nearly all actives have a fitted effect of over 50% in size. The method, boiled down:
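Cytotoxicity counter-screen run in the same wells as the beta-lactamase Smad reporter read: CellTiter-Glo luminescence after 30 min at room temperature. HEK 293T SBE-bla cells had 5 hr compound exposure at 37 C with TGF-beta1 (0.25 ng/mL stock).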

The nature of assay [14]: qHTS assay to identify small molecule agonists of the TGF-beta/Smad signaling pathway - cell viability counter screen (AID 1346829). Note: top concentration of the series differs between compounds; nearly all actives have a fitted effect of over 45% in size. In a few lines:
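Here the cytotoxicity of library compounds is measured in SBE-bla HEK 293T cells treated for 5 hr, using CellTiter-Glo added to wells already read for the beta-lactamase reporter.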

A short description of assay [15]: qHTS assay to identify small molecule agonists of the TGF-beta/Smad signaling pathway (AID 1346859; active = well fitted activation curve with a large enough effect in the signal ratio in the repeat runs, not every such curve was filed as active; the % refers to the signal ratio; note: series mostly up to about 77 µM). The method, boiled down:
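Dual-wavelength fluorescence (460/530 nm emission) quantified beta-lactamase expression under the Smad binding element in HEK 293T cells following 5 hr compound treatment at 37 C.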

The target in assay [16] is Thyrotropin-releasing hormone receptor (Homo sapiens) (UniProt P34981). Nature of the assay: qHTS assay to identify small molecule antagonists of the thyrotropin-releasing hormone receptor (TRHR) signaling pathway (AID 1346877; active = well fitted inhibition curve with a large enough effect in the repeat runs, not every such curve was filed as active; note: series mostly up to about 51 µM). The method, boiled down: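 Kinetic fluorescence (3 min, 1 s resolution) following stimulation with TRH at 1 nM final; HEK293 cells bearing human TRHR; 5 min compound preincubation at RT; concentration-response over 15 points, triplicates.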
Thyrotropin-releasing hormone receptor (Homo sapiens), sequence (P34981 whole entry, looked up): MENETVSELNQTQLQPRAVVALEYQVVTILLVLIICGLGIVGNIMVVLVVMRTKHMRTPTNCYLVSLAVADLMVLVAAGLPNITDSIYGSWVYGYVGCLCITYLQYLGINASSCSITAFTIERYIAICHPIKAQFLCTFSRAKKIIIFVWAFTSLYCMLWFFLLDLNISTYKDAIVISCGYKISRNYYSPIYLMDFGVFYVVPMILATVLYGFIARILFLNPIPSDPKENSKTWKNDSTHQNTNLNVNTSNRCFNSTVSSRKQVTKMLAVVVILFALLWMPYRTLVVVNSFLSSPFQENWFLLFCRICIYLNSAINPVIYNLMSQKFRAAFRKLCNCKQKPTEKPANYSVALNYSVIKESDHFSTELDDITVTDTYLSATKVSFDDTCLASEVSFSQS

Assay [17] shares this target. Nature of the assay: qHTS assay to identify small molecule agonists of the thyrotropin-releasing hormone receptor (TRHR) signaling pathway (AID 1346891; calls by dose curve;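 note: HEK293 cells expressing TRHR with calcium dye readout; series mostly up to about 58 µM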). The method, boiled down: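 Kinetic fluorescence (3 min, 1 s intervals) reported intracellular calcium after compound transfer onto TRHR-Hek293 cells pre-loaded with dye for 2 h at 37 °C.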
The nature of assay [18]: qHTS assay to identify small molecule antagonists of the estrogen receptor beta (ER-beta) signaling pathway - cell viability counter screen (AID 1259382). Note: series mostly up to about 92 µM; nearly all actives have a fitted effect of over 55% in size. The method, boiled down: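 Viability is scored by CellTiter-Glo luminescence (30 min, room temperature) in ER-beta-UAS-bla HEK293T wells already read for reporter fluorescence. Compound exposure lasts 16 hr at 37C alongside 1nM 17-beta-estradiol in charcoal-stripped serum medium.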

For assay [19], the target named is Estrogen receptor (Homo sapiens) (UniProt P03372). Nature of the assay: qHTS assay to identify small molecule agonists of the estrogen receptor alpha (ER-alpha) signaling pathway in the presence of an antagonist (AID 1259383; calls by dose curve; note: top concentration of the series differs between compounds; nearly all actives have a fitted effect of over 15% in size). In a few lines:
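Readout was ERE-driven luciferase luminescence in VM7Luc4E2 cells, which express full-length ER-alpha endogenously. Compounds were tested at 15 concentrations for 22hr alongside 10.0nM ICI-182,780 (final concentration).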

The target of assay [20] is Androgen receptor (Homo sapiens) (UniProt P10275). Description: qHTS assay to identify small molecule agonists of the androgen receptor (AR) signaling pathway in the presence of an antagonist (AID 1259381; calls by dose curve; note: nearly all actives have a fitted effect of over 15% in size). In a few lines: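 Reporter-gene luminescence from MDA-kb2 cells exposed 16hr at 37C (0% CO2) to 15-point compound titrations with 3.0uM final nilutamide as AR antagonist.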
Androgen receptor (Homo sapiens), sequence (P10275 whole entry, looked up): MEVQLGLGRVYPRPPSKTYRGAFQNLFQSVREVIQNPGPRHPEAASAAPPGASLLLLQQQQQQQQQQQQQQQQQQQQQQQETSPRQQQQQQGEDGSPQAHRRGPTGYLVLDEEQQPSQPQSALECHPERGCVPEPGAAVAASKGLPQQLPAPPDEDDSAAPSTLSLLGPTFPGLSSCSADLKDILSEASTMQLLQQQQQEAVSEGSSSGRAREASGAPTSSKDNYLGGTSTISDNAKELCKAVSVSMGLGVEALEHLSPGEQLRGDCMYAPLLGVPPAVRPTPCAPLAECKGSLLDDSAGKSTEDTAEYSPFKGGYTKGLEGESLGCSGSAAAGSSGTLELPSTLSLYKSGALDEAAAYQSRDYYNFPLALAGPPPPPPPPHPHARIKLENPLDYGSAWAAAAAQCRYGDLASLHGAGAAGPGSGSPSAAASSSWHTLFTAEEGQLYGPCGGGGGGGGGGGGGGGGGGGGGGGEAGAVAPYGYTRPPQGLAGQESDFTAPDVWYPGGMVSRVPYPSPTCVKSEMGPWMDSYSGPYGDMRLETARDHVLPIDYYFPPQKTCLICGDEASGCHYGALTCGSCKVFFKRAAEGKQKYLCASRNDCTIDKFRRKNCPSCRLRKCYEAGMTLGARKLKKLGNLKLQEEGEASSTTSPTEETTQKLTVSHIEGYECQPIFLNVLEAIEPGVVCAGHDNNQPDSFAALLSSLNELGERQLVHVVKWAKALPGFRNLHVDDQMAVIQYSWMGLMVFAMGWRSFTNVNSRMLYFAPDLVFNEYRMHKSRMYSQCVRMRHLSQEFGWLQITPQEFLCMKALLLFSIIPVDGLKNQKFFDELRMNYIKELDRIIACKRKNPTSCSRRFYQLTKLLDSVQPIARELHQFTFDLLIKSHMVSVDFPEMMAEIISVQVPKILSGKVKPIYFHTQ

Thyrotropin receptor (Homo sapiens), sequence (P16473 whole entry, looked up): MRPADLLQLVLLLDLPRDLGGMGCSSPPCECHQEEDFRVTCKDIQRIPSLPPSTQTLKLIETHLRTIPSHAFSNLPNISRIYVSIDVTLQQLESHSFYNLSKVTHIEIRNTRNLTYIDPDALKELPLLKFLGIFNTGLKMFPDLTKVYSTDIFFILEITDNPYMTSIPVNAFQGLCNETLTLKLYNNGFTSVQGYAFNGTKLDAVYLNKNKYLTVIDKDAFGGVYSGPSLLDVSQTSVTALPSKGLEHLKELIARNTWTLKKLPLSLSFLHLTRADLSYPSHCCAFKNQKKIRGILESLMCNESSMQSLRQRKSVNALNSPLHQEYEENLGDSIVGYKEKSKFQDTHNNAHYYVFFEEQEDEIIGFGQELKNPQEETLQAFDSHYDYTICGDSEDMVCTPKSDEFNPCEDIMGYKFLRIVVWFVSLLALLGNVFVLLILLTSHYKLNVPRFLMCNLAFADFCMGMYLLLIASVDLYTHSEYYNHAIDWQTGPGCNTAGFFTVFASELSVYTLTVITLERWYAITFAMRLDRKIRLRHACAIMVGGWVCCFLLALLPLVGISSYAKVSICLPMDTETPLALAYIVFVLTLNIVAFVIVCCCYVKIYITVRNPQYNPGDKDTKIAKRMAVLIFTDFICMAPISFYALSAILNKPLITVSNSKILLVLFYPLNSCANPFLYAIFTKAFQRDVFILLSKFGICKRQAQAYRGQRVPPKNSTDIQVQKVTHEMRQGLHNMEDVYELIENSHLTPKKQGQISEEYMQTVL
Estrogen receptor beta (Homo sapiens), sequence (Q92731 whole entry, looked up): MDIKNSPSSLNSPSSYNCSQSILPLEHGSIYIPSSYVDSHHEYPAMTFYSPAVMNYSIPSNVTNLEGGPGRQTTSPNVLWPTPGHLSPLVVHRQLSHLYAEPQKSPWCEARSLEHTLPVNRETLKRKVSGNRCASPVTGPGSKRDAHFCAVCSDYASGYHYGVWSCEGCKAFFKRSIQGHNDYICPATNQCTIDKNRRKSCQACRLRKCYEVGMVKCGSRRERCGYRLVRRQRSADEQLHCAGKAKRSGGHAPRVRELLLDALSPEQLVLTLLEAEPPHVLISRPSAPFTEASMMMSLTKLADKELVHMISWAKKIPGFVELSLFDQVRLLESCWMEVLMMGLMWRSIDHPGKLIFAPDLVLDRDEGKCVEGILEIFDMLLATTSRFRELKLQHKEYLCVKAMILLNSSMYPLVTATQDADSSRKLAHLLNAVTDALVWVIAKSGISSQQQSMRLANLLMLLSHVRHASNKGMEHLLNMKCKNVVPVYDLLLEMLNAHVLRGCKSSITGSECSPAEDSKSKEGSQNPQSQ
Progesterone receptor (Homo sapiens), sequence (P06401 whole entry, looked up): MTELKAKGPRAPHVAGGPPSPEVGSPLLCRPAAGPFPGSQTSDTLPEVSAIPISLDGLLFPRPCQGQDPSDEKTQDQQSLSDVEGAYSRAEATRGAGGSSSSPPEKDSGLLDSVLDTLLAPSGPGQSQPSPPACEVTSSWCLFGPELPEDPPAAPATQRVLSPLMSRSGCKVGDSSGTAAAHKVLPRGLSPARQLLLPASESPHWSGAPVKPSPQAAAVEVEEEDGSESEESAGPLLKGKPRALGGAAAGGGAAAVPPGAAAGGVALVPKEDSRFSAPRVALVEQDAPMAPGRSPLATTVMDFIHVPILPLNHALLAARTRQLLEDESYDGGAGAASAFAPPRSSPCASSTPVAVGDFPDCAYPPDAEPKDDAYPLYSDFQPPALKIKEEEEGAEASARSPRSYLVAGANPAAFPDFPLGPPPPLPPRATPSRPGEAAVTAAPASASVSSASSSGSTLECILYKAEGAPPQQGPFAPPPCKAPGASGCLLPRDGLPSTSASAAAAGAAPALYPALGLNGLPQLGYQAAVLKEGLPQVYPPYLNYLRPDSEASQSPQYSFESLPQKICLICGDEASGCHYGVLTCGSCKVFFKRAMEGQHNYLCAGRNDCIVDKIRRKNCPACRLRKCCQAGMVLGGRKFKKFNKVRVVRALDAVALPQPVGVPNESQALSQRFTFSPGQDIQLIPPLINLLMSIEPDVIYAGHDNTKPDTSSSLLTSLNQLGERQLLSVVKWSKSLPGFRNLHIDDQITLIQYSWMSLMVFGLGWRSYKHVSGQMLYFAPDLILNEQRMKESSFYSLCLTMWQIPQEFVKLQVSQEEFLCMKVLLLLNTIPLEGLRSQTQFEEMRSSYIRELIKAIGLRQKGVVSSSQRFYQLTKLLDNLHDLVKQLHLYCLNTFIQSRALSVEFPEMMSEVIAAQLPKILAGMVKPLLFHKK
Estrogen receptor (Homo sapiens), sequence (P03372 whole entry, looked up): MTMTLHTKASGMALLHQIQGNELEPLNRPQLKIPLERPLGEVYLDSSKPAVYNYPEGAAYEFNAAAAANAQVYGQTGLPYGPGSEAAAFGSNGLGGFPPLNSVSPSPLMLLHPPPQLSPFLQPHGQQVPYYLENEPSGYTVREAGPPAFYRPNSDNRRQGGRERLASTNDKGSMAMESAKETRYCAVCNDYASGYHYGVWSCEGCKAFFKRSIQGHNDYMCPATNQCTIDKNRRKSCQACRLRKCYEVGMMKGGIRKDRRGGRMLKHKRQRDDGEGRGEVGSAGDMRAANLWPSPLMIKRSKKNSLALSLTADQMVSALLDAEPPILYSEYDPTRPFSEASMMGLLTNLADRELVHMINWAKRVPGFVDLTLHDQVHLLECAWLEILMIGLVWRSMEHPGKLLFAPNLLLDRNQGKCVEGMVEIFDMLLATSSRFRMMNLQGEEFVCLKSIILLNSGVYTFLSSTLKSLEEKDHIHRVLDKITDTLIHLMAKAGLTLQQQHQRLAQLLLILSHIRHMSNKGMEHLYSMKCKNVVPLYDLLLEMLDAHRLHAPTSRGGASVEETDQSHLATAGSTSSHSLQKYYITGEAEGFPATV

`C=CCOC(=O)CCC1CCCCC1`: the Potency result in assay [1], in [2], in [3], in assay [4], in assay [5] and in [6] was “inactive” each time. For the same molecule, the Potency entry in assay [7], in assay [8], in assay [9], in [10], in assay [11] and in assay [12] was “inactive” in each case. Further, the Potency entry in assay [13] and in assay [15] was “inactive” in each case. Besides, the outcome in assay [14] and in assay [16] was inactive.

For `CCn1cc(C(=O)O)c(=O)c2cnc(N3CCNCC3)nc21`, the Potency entry in assay [1], in [2], in [3], in assay [4], in assay [5] and in [8] was “inactive” in each case. The Potency entry in assay [9], in assay [10], in [11], in assay [12], in assay [13] and in [15] was “inactive” each time. Further, the Potency result in [17] is “inactive”. In assay [14], the molecule was called inactive.

Turning to `O=C(O)c1ccc(S(=O)(=O)O)cc1C(=O)O`, the Potency result in [1], in [2], in [3], in assay [5], in assay [18] and in assay [19] was “inactive” in each case. Further, the Potency entry in assay [6], in [7], in [8], in [9], in [10] and in [11] was “inactive” throughout. Also, the Potency result in assay [12], in assay [13], in assay [15] and in [17] was “inactive” each time. Moreover, the molecule was called inactive in assay [14] and in assay [16].

For the molecule `CCN(CC)CCNC(=O)c1cc(Br)c(N)cc1OC`, the Potency result in assay [1], in [2], in assay [3], in assay [5], in [18] and in [19] was “inactive” throughout. For the same molecule, the Potency result in assay [6], in assay [7], in assay [8], in [9], in assay [10] and in [11] was “inactive” each time. Also, the Potency entry in assay [12], in assay [13], in [15] and in assay [17] was “inactive” each time. Besides, the molecule was classed as inactive in assay [14] and in [16].

Turning to `C=C1[C@H]2CC[C@@H]3[C@H]2C(C)(C)CCC[C@]13C`, the Potency result in [1], in assay [2], in assay [3], in assay [5], in assay [18] and in assay [19] was “inactive” each time. Besides, the Potency entry in assay [8], in assay [10], in [13], in [15] and in assay [17] was “inactive” throughout. In addition, the molecule was called inactive in assay [14] and in [16].

With `COCC(C)OC(C)=O` (stereo unspecified), the Potency entry in assay [1], in [2], in [3], in [4], in [5] and in assay [19] was “inactive” in each case. Moreover, the Potency entry in assay [8], in assay [9], in [11], in assay [12], in [13] and in assay [15] was “inactive” each time. Moreover, the molecule was classed as inactive in assay [14].

Turning to `CC(C)Nc1ccc(NC(C)C)c2c1C(=O)c1ccccc1C2=O`, the Potency entry in assay [1], in assay [2], in assay [3], in assay [18], in assay [19] and in assay [6] was “inactive” each time. In addition, the Potency result in assay [9], in [12] and in [15] was “inactive” each time. For the same molecule, the Potency in assay [4] and in assay [8] was 11.3 µM (active) throughout. Also, the outcome in [14] was inactive.

For the molecule `CC(C)(CO)[N+](=O)[O-]`, the Potency result in [1], in [2], in [3], in assay [4], in assay [5] and in [8] was “inactive” throughout. The Potency entry in assay [9], in assay [10], in assay [11], in [12], in [13] and in assay [15] was “inactive” throughout. Moreover, in assay [14], the outcome was inactive.

For `OCCNCc1ccccc1`, the Potency entry in assay [1], in assay [2], in assay [3], in [5], in assay [20] and in assay [18] was “inactive” throughout. Further, the Potency result in assay [19], in [8], in [9], in assay [10], in assay [12] and in [13] was “inactive” in each case. Further, in [15], the Potency entry is “inactive”. Besides, in assay [14], the molecule was classed as inactive.

Values taken from PubChem BioAssay (Tox21).
